Results on ten molecules are retold here after PubChem BioAssay (EPA / NIEHS).

In general, AC50 refers to the concentration giving half of the maximal activity seen.

Calls of active or inactive are those of the source. The calls were made as follows: active = hit-call score of the fitted dose curve at least 0.9, where 1 is the maximum; inactive = score below 0.9.

This assay can be described thus: CCTE_Shafer_MEA_acute_cross_correlation_area: CCTE's Neural Acute Assay for Area of Cross Correlation, Shafer Lab (AID 2284024).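 Also: curves fitted for loss of cross-correlation area so actives lower synchrony.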 As for the experimental part:
CCTE_Shafer_MEA_acute assay is conducted using Axion Biosystems 48 well microelectrode array (MEA) plates and Maestro recording system. Each well of the MEA plate contains a grid of 16 microelectrodes embedded in the culture surface. Electrically active cells, such as neurons, can be cultured over the electrodes, and electrical activity in these cells can be recorded extracellularly. The spontaneous firing of neurons is captured from each electrode on a microsecond timescale providing both temporally and spatially precise data. […] The CCTE_Shafer_MEA_acute assay uses primary cultures of rat cortical neurons. As these cultures mature over time, neural networks develop functional activity and form cohesive networks in which electrical activity can be highly coordinated. Baseline 40-minute recordings are made on days post-plating 13 or 15, followed by a secondary 40-minute recording after chemical exposure.CCTE_Shafer_MEA_acute_cross_correlation_area is a component of the CCTE_Shafer_MEA_acute assay. It measures the area under the well-wide pooled inter-electrode cross-correlation of action potential firing (not normalized to auto-correlations) within a window centered around 0 for the phase lag during a recording in a microelectrode array (MEA) using Axion Biosystems Maestro 768 channel amplifier with the AxIS adaptive spike detector. The recordings before and after chemical treatment are used to calculate a percent change in the cross correlation area in each well.Data from the assay component CCTE_Shafer_MEA_acute_cross_correlation_area was analyzed into 1 assay endpoint. This assay endpoint, CCTE_Shafer_MEA_acute_cross_correlation_area, was analyzed in the negative analysis fitting direction relative to DMSO as the negative control and baseline of activity. Using a type of functional reporter, gain or loss-of-signal activity can be used to understand electrical activity.
Spontaneous activity in the cortical cultures was recorded using an Axion Biosystems Maestro 768 channel amplifier and Axion Integrated Studios (AxIS) v1.8 (or later) software. The amplifier recorded from all channels simultaneously (gain = 1200 x; sampling rate = 12.5 kHz/channel): raw signals were filtered with a Butterworth band-pass filter (300-5000 Hz), which filters out slower local field potentials leaving only fast potentials, i.e., "spikes", arising from extracellular currents associated with action potentials (Pine 2006; Wheeler and Nam 2011). On-line spike detection of filtered signals was conducted with the AxIS adaptive spike detector, using a threshold of 8x the root mean squared (rms) noise on each channel. Any electrodes with rms noise levels greater than 5 uV were grounded (e.g., no data were recorded). Once grounded, an electrode was grounded for the duration of the experiment. All recordings were conducted at 37 C. Wells were deemed usable if on the day of the exposure >/= 10 electrodes were active (defined as >/= 5 spikes/min). On DIV 13 or 15, a minimum of three wells from one cortical culture preparation were treated with each compound (0.03-40 uM). Prior to recording baseline activity, each mwMEA plate was placed in the Maestro at 37 C and allowed to sit for 20 min while firing rates stabilized. Baseline activity (40 min) was recorded before the addition of each compound. An additional 40 min of spontaneous activity was recorded in the presence of each compound. Changes in network parameters relative to baseline were assessed following compound treatment.
Turning to `CC1(C)CCC[C@]2(C)[C@H]3CCO[C@]3(C)CC[C@@H]12`, the outcome was inactive.

Turning to `CC(CN=Cc1ccccc1O)N=Cc1ccccc1O` (stereo not given), the outcome was inactive.

Regarding `Oc1c(Cl)cc(Cl)c(Cl)c1Cc1c(O)c(Cl)cc(Cl)c1Cl`, the AC50 is 0.127 µM (active).

With `CCCCCCC(CO)CCCC` (stereo not given), the outcome was inactive.

In the case of `COCCc1ccc(OCC(O)CNC(C)C)cc1` (stereo not given), the outcome was inactive.

As for `CCOC(=O)C(C#N)=C(c1ccccc1)c1ccccc1`, the molecule was called inactive.

Consider `C=CC(C)(O)CCC=C(C)C` (stereo not given), for which the molecule was called inactive.

In the case of `CN(C)C(=S)SC(=S)N(C)C`, the call was inactive.

For `O=CN1CCOCC1`, the molecule was called inactive.

Take `O=C(Nc1ccc2c(O)c(N=Nc3ccc(N=Nc4ccc(S(=O)(=O)O)cc4)cc3)c(S(=O)(=O)O)cc2c1)c1ccccc1`: the result was inactive.
